Screens as filed in PubChem BioAssay.
HT1080NT lethal – qHTS for induction of synthetic lethality in tumor cells producing 2HG: qHTS for the HT-1080-NT fibrosarcoma cell line; actives 1.6% (n = 360,000); Potency, µM (highest dose often 46.1 µM), for the others: at the highest dose activity, negative = less viability, usual class: cytotoxic; AID 686970, 2013; HT-1080-NT fibrosarcoma viability, CellTiter-Glo ATP luminescence, 48 h;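 also: NT is the 2HG producing partner of a matched IDH1 knockdown line; potency is read from the fitted curve at half-maximal effect; 0% = DMSO-treated cells and -100% = media-only wells without cells; nearly all actives have a fitted effect of over 55% in size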
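Viability by CellTiter-Glo luminescence after 48 h compound exposure at 37C of HT-1080-NT cells (750/well, RPMI, 5% FBS). % activity scaled between DMSO wells and medium-only wells, then curve-fitted and categorized by curve class.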
HT1080 IDH1KD tx – qHTS for induction of synthetic lethality in tumor cells producing 2HG: qHTS for the HT-1080-IDH1KD cell line | HT-1080 IDH1 knockdown viability, ATP luminescence, 48 h | actives 2% (n = 360,000) | Potency, µM (titrated, usually from 46.1 µM), for inactives: at the top dose activity, negative = toxicity, hits mostly cytotoxic;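 also: potency is read from the fitted curve at half-maximal effect; 0% = DMSO wells and -100% = cell-free medium wells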
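After a 2 h attachment period, IDH1KD HT-1080 cells took pin-transferred compound for 48 h at 37 °C; ATP-based luminescence after 10 min room-temperature reagent incubation reported viability.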
TDP1 cell CPT – qHTS for Inhibitors of human tyrosyl-DNA phosphodiesterase 1 (TDP1): qHTS in cells in presence of CPT; Potency, µM (titrated, usually from 46.2 µM), for the others: top-dose activity change, negative = growth inhibition, usual class: inhibitors; actives 12% (n = 420,000); AID 686979, 2013; chicken DT40 Tdp1-/-;hTDP1 cells + 20 nM CPT, ATP luminescence, 48 h; also: potency is read from the fitted curve at half-maximal effect; nearly all actives have a fitted effect of over 55% in size
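Chicken DT40 Tdp1-/- cells complemented with human TDP1, 400 cells/well, exposed to compounds plus 20 nM camptothecin for at least 48 h at 37 C; viability read as ATP content by CellTiter-Glo luminescence.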
IL1B secr inh – qHTS for Inhibitors of Inflammasome Signaling: IL-1-beta AlphaLISA Primary Screen | THP-1 LPS/ATP IL-1B secretion, AlphaLISA, 16 h; hits give low values | activity change, % at 57.5 µM | actives 4.7% (n = 360,000); in the data active = activity change below about -50%; inconclusive = mostly about -30% to -49%
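THP-1 cells pretreated 1 hr with compounds (up to 57.5 uM final), then stimulated with LPS (250 ng/mL final) plus ATP (1.25 mM final); secreted IL-1B measured by AlphaLISA after 16 hr, decreased signal indicating inhibition.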
ELG1 DNA repair – qHTS screen for small molecules that inhibit ELG1-dependent DNA repair in human embryonic kidney (HEK293T) cells expressing luciferase-tagged ELG1. HEK293T ELG1-luciferase reporter, luminescence, 16 h; DNA damage induced by 5-fluorouridine. Potency, µM (series often up to 46.1 µM), inactives show at the highest dose activity change, negative = inhibition, actives largely listed as inhibitors. actives 2.3% (n = 330,000). AID 504467, 2011; also: potency is read from the fitted curve at half-maximal effect; nearly all actives have a fitted effect of over 55% in size
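Cells (2,000 per well) received 5-fluorouridine plus test compound or DMSO and were incubated 16 hr at 37 °C, 5% CO2. Luciferase activity was read by luminescence 30 min after ONE-Glo addition; signal suppression marked inhibition of damage-induced ELG1 function.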
DT40 TDP1 no CPT – qHTS for Inhibitors of human tyrosyl-DNA phosphodiesterase 1 (TDP1): qHTS in cells in absence of CPT; DT40 Tdp1-/- hTDP1 cells, no CPT, ATP luminescence, 48 h; Potency, µM (series often up to 46.2 µM), inactives show at the highest dose activity change, negative = growth inhibition, most hits filed as inhibitors; actives 15% (n = 420,000); also: potency is read from the fitted curve at half-maximal effect; nearly all actives have a fitted effect of over 55% in size
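Chicken DT40 Tdp1-/- cells stably complemented with human TDP1 were seeded at 400 cells/well with DMSO in place of 20 nM camptothecin. After compound pinning, cells grew at least 48 hr at 37 °C; viability read by CellTiter-Glo luminescence.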
An asterisk follows results filed as active. Rows were chosen to be rich in hits. Some 19% of all compounds tested hit in one or more screens of this group. Unless noted, calls follow the shape of the dose curve; as a rule, active = well fitted curve in the direction sought with a large enough effect; inconclusive = small, poorly fitted or top-dose-only effect, or another doubt; inactive = no such curve, though single readings can be large; an effect the other way counts as inactive or inconclusive. Unless noted, % is scaled to controls: 0 for no effect and ±100 for the full control effect.

O=C(c1ccc(Br)cc1)c1cc([N+](=O)[O-])ccc1N1CCOCC1 was read as HT1080NT lethal 5.2µM*, HT1080 IDH1KD tx 5.8µM*, TDP1 cell CPT 0.82µM*, IL1B secr inh 39, ELG1 DNA repair inconclusive and DT40 TDP1 no CPT 1.5µM*.
CC(=O)c1sc(NC(=O)c2oc3ccc(F)cc3c2C)nc1C was read as HT1080NT lethal 11%, HT1080 IDH1KD tx 15%, TDP1 cell CPT -16%, IL1B secr inh 3, ELG1 DNA repair inconclusive and DT40 TDP1 no CPT -16%.
`Cc1cc(C)n(C2CC(=O)N(c3ccc(Cl)c(Cl)c3)C2=O)n1` (stereo unspecified) gave HT1080NT lethal 13%, HT1080 IDH1KD tx 25%, TDP1 cell CPT 35%, IL1B secr inh 7, ELG1 DNA repair -9% and DT40 TDP1 no CPT 2%.
Screening CC1CCN(C(=O)Cn2c(=O)n(CCCCCC(=O)NCc3ccccc3Cl)c(=O)c3sccc32)CC1 returned TDP1 cell CPT inconclusive and DT40 TDP1 no CPT 10µM*.
CC(=O)NC1=CC(=O)c2nonc2C1=O was read as TDP1 cell CPT 0.079µM* and DT40 TDP1 no CPT inconclusive.
`Cc1ccc(CCc2nnc(SCC(=O)Nc3cccc(Cl)c3)n2-c2ccccc2)o1` gave HT1080NT lethal -25%, HT1080 IDH1KD tx -12%, TDP1 cell CPT inconclusive, IL1B secr inh 1, ELG1 DNA repair 6% and DT40 TDP1 no CPT 13µM*.
`CCOC(=O)c1c(C)[nH]c(C)c1C(=O)COC(=O)c1cccc(S(=O)(=O)N(CC)CC)c1` gave HT1080NT lethal 0%, HT1080 IDH1KD tx -11%, TDP1 cell CPT inconclusive, IL1B secr inh -12, ELG1 DNA repair -27% and DT40 TDP1 no CPT 29µM*.
`Cc1cccc2cc(CN(Cc3ccccc3)C(=O)c3cccc(F)c3)c(Cl)nc12` gave HT1080NT lethal -26%, HT1080 IDH1KD tx -2%, TDP1 cell CPT 29µM*, IL1B secr inh -8, ELG1 DNA repair -3% and DT40 TDP1 no CPT inconclusive.
Screening CC(C)(C)OC(=O)NCCCCCc1cn([C@@H](CO)C(=O)NCCCCCCCCCCC(=O)N2CCN(C(=O)OC(C)(C)C)CC2)nn1 returned HT1080NT lethal 16µM*, HT1080 IDH1KD tx 16µM*, TDP1 cell CPT 2.6µM*, IL1B secr inh 0, ELG1 DNA repair 3.2µM* and DT40 TDP1 no CPT 2.3µM*.
Screening COc1ccc(-c2nc3ccc(C)cn3c2NCc2ccc3c(c2)OCO3)cc1 returned HT1080NT lethal 2%, HT1080 IDH1KD tx 3%, TDP1 cell CPT -8%, IL1B secr inh -3, ELG1 DNA repair inconclusive and DT40 TDP1 no CPT inconclusive.
`COc1ccc(N2CCN(Cc3cc(=O)oc4ccc(Cl)cc34)CC2)cc1` gave HT1080NT lethal -3%, HT1080 IDH1KD tx -3%, TDP1 cell CPT inconclusive, IL1B secr inh 0, ELG1 DNA repair -1% and DT40 TDP1 no CPT -11%.
Screening COc1ccccc1C(=O)NC1CCN(C(=S)NCCc2ccccc2)CC1 returned HT1080NT lethal -2%, HT1080 IDH1KD tx 3%, TDP1 cell CPT -4%, IL1B secr inh -77*, ELG1 DNA repair inconclusive and DT40 TDP1 no CPT -28%.
CC(OC(=O)CCCN=C1NS(=O)(=O)c2ccccc21)C(=O)Nc1ccc(F)cc1Cl (stereo unspecified) was read as HT1080NT lethal 5%, HT1080 IDH1KD tx 8%, TDP1 cell CPT -4%, IL1B secr inh 5, ELG1 DNA repair 15% and DT40 TDP1 no CPT -6%.
